From paper PMC9574860, “Chemical Toolkit for PARK7: Potent, Selective, and High-Throughput” (Journal of Medicinal Chemistry, 2022)
The campaign covered roughly 7,900 compounds. About 400 (5.1%) showed an effect of 50% or more. The sample holds strong results, similar compounds and a random draw of the others, so the mix is not that of the screen.

molecular target: Parkinson's disease protein 7 (PARK7/DJ1) (human, UniProt Q99497); assay: primary screen, percent inhibition; read as competition with a fluorescent probe by fluorescence polarization; higher = more effect of the substance; details: 100 µM
Method in brief: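 Fluorescence-polarization probe displacement (JYQ-107, 20 nM final, 2 h) after 2 h preincubation of PARK7 (0.2 μM final) with each fragment at 100 μM final. Read-out ex/em 480/520 nm; remaining activity derived from FP signal loss relative to reference controls.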

Chain of Parkinson's disease protein 7 (PARK7/DJ1) (Q99497 whole entry, looked up, the tested form may be a part): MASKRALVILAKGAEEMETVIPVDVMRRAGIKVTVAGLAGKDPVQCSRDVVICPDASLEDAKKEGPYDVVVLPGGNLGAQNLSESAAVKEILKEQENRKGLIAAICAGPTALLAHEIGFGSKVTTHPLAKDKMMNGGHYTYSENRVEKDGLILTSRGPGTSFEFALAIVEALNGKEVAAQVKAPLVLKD

SMILES	Inhibition %
CC1(C)CCC(OS(C)(=O)=O)CC1	16.9%
CC(C#N)NS(=O)(=O)c1cccc(S(=O)(=O)F)c1 (stereo not shown)	102%
O=C(NCCCS(=O)(=O)F)OCc1ccccc1	95.8%
Cc1nc(C#N)c(NC(=O)CSCC2CCCCO2)o1 (stereo not shown)	12.5%
CCC(C#N)NS(=O)(=O)c1ccc(S(=O)(=O)F)cc1 (stereo not shown)	31.6%
Sc1nncc(-c2cccs2)n1	94.3%
Cc1ccc(NS(=O)(=O)CCCS(=O)(=O)F)nc1	80.1%
O=C(CCl)N1CCN(S(=O)(=O)Cc2ccccc2)CC1	13.1%
Cc1ccc(C=CS(=O)(=O)NCC(=O)O)cc1	81.7%
C=CC(=O)N1CCC(n2cccc2)CC1	6.94%
Cc1csc(C(C#N)=Cc2cnn(C)c2)n1	11.9%
Cc1ccc(NC(=O)CN2CCSC2=O)cc1F	3.32%
O=c1[nH]nc(-c2ccco2)o1	50.5%
CCOc1ccc(CN(C)C(=O)CCl)cc1	67.6%
CCNS(=O)(=O)c1ccc(B2OC(C)(C)C(C)(C)O2)c(C)c1	5.32%
CNC(=O)c1cc(C(=O)CCl)cn1C	5.61%
Cc1ccc(OC2CCCC2)c(B(O)O)c1	2.59%
O=C(CCl)Nc1cc(C2CC2)nn1-c1ccccc1	18.1%
O=C(O)Cn1nc(-c2ccc(F)cc2)oc1=O	12.4%
C=CC(=O)NCCc1noc(-c2ccccn2)n1	11%
CC1(C)C(=O)NC1C1CCN(CC(C)(O)C(F)(F)F)CC1 (stereo not shown)	6.49%
Cc1nnc(S)c(C#N)c1C	53.3%
C=CC(=O)NCCc1cscn1	5.76%
CC1CC(N2CC=C(c3ccc(F)cc3)CC2)C(=O)O1 (stereo not shown)	5.18%
O=C(CCl)NCC(=O)N1CCCC1	2.12%

SMILES	Inhibition %
O=C(CCl)NCc1ccc(-c2ccc(Cl)cc2)o1	18.1%
CS(=O)(=O)NCCc1ccc(C(=O)CCl)s1	97.6%
CC1Cc2ccccc2N1C(=O)CCl (stereo not shown)	8.22%
CC1=NOC(=O)C1CCC(=O)O (stereo not shown)	8.64%
Cc1cc(OC(F)F)ccc1B1OC(C)(C)C(C)(C)O1	3.76%
COC(=O)Nc1ccc(S(=O)(=O)F)cc1	34.7%
O=C(CCl)Nc1ccc2c(c1)C(=O)c1ccccc1C2=O	2.08%
O=C1OCCC1N1CCN(C(=O)c2cccs2)CC1 (stereo not shown)	9.27%
OB(O)c1ccccc1OCC1CCOC1 (stereo not shown)	5.05%
O=C(Nc1ccncc1)N1CCC(C2OCCO2)CC1	9.17%
C=CC(=O)NCC1CCCOC1c1ccc(C)cc1 (stereo not shown)	9.55%
COC(=O)c1ccc(Cl)c(S(=O)(=O)F)c1	9.08%
O=C(CCl)c1ccc(O)cc1	86.7%
O=C(CCl)c1ccccc1	56.6%
C=CC(=O)N1CCN(C)c2cc(F)ccc21	14.6%
COc1ccc(CS(=O)(=O)F)cc1	88.4%
C=CCNS(=O)(=O)C=Cc1ccccc1	7.29%
O=C(CCCl)Nc1ccc(S(=O)(=O)N2CCCC2)cc1	3.33%
Cc1cc(C)nc(S(=O)(=O)F)n1	55.9%
CC(=O)c1ccccc1NC(=O)CCl	19%
CCCC(=O)Nc1ccc(C(=O)CCl)cc1	5.21%
NS(=O)(=O)c1ccc2c(c1)CCN2C(=O)CCl	83.1%
O=C(CCl)Nc1cccc(S(=O)(=O)N=C2CCCN2)c1	18.3%
CN(Cc1cccs1)C(=O)CCl	36.6%
COc1ccc(C=C(C#N)C(N)=O)c(Cl)c1OC	3.63%

SMILES	Inhibition %
C=CC(=O)N1CCCN(Cc2nccn2C)CC1	10.6%
C=CC(=O)NCC1CCC2(COC(C)C2)O1 (stereo not shown)	2.62%
NC(=O)c1ccccc1NC(=O)CCl	0.06%
Cc1cc(C)nc(S)c1	6.52%
COc1ccc(NC(=O)CCl)cc1	55.2%
O=C(CCl)N(C1CCCC1)C1CC1	51.2%
O=C(CCl)N1CCN(C(=O)CCl)CC1	36.5%
Cc1n[nH]c(S)nc1=O	2.15%
COc1ccc(NC(=O)CCCl)cc1	4.56%
N#Cc1ncn(-c2ncc(C(F)(F)F)cc2Cl)n1	6.83%
O=C(CCl)NCCCN1CCCC1=O	3.35%
O=S(=O)(F)c1ccc(S(=O)(=O)Nc2ccncc2)cc1	8.89%
CC1(C(=O)Nc2cccc(S(=O)(=O)F)c2)CCOCC1	83.4%
C=CC(=O)Nc1ccc(Br)cc1	6.59%
NCC1CCCCN1C(=O)C=Cc1ccccn1 (stereo not shown)	1.06%
O=C(CCl)Nc1ccc(F)cc1Cl	13.8%
CC1CC1C(=O)N1CCC(S(=O)(=O)F)CC1 (stereo not shown)	72.2%
O=C(CCl)NC1CCCCNC1=O (stereo not shown)	13.7%
O=C(OCc1ccccc1)N1CCCCC1CS(=O)(=O)F (stereo not shown)	16%
Cl.O=C(CCl)N1CCN(Cc2ccccc2)CC1	7.64%
CC1(C)OB(c2cncc(F)c2)OC1(C)C	4.04%
O=C(c1cccs1)N1CCOC(CS(=O)(=O)F)C1 (stereo not shown)	14.7%
CC(NC(=O)Cn1cnc(C#N)n1)c1ccc(F)cc1 (stereo not shown)	4.98%
CN(Cc1ccccc1Cl)C(=O)n1ccnc1	2.68%
CSc1cc(C(=O)CCl)ccc1NC(C)=O	5.59%

SMILES	Inhibition %
C=CC(=O)N1CC(C)S(=O)(=O)C(C)C1 (stereo not shown)	5.08%
Cc1ccc2cccc(OC(=O)N3CCCC3)c2n1	13.5%
CC1CC1C(=O)N1CCC(S(=O)(=O)F)C1 (stereo not shown)	36.5%
Cc1cc(C(=O)CCl)ccc1F	24.6%
Cn1cc(NS(=O)(=O)c2cccc(S(=O)(=O)F)c2)ccc1=O	103%
CC1(C)OB(C2CNC2)OC1(C)C.O=C(O)C(F)(F)F	11.6%
O=C(CCl)C1CCCN1C(=O)C(F)(F)F (stereo not shown)	80.8%
COc1cc(S(=O)(=O)n2cccn2)ccc1F	1.65%
O=C(CCl)Nc1cccc(Br)c1	29.1%
O=S1(=O)CCCC(CCl)C1 (stereo not shown)	-4.37%
C=CC(=O)NCc1cccnc1N1CCOCC1	4.99%
CC1CC(Sc2nncn2-c2ccccc2F)C(=O)O1 (stereo not shown)	0.0122%
COc1cc(C)c(C)cc1S(=O)(=O)n1cccn1	6.67%
O=C(CCl)NCCc1cccs1	31.1%
C=CC(=O)NCC(=O)NC1(C)CCCCC1	13.6%
N#Cc1ccnc(Cl)n1	3.95%
O=C(O)CCNS(=O)(=O)C=Cc1ccccc1	6.07%
OB(O)c1ccc(-c2ccccc2)cc1F	24.2%
COc1cc(C=C(C#N)C(N)=O)cc(Cl)c1OC(C)C	7.72%
Cc1nc(SC2CC(C)OC2=O)nc(C)c1C (stereo not shown)	3.23%
CCn1ncnc1NS(=O)(=O)c1cccc(S(=O)(=O)F)c1	99%
Cc1csc2ccc(B(O)O)cc12	5.69%
O=C(Cc1ccc2c(c1)CCO2)Nc1cccc(S(=O)(=O)F)c1	94.3%
C#CC(=O)Nc1cc2ccccc2cc1C(=O)O	29.8%
C=CC(=O)N1C[C@]2(C)COC[C@]2(C)C1	9.62%

SMILES	Inhibition %
COC(=O)c1ccccc1CS(=O)(=O)F	7.86%
Cc1ccc(Oc2ccc(NC(=O)CCl)cc2)cc1	36.3%
Cc1ccc(C)c(S(=O)(=O)n2nc(C)cc2C)c1	1.62%
COc1ccccc1CNC(=O)n1ccnc1	5.2%
O=C1CC(Cc2ccccc2)N1 (stereo not shown)	3.33%
C=CC(=O)Nc1ccc2c(c1)CCCC(=O)N2	4.19%
O=S(=O)(F)c1ccc(C(F)(F)F)cn1	6.36%
Cn1c(=O)ccn(CC(=O)Nc2cccc(S(=O)(=O)F)c2)c1=O	99.6%
Cc1cccc(N2CCN(C(=O)n3ccnc3)CC2)c1C	6.87%
N#Cc1ccnc(S)c1	67%
O=C(CCl)Nc1ccc(F)c(F)c1	25.9%
NC(=O)Nc1ccc(C(=O)CCl)cc1	89.6%
O=C(Oc1ccccc1)N1CC(O)C1	29%
CCN(Cc1ccc(Br)s1)C(=O)CCl	12.9%
C=CC(=O)N1CCN(Cc2ccon2)CC1	4.28%
N#Cc1ncccc1OCCc1ccccc1	13.6%
C=CC(=O)N1CCC(C(=O)O)(c2ccccc2)CC1	2.37%
C=CC(=O)NCC1OCCc2ccccc21 (stereo not shown)	7.98%
Cn1cc(B2OC(C)(C)C(C)(C)O2)cn1	4.89%
O=C1CN(C(=O)CCl)c2ccccc2N1	56.7%
C=CC(=O)NC1(C)CCC(C)CC1 (stereo not shown)	29.1%
